Data taken from PubChem BioAssay (NCATS).
Several values for one entry are separate records, joined by “and”; a condition that tells them apart may be missing. Identical values can stand only once. Inconclusive results are not listed. Activity calls are given as the source filed them. Unless noted, calls follow the shape of the dose curve; as a rule, active = well fitted curve in the direction sought with a large enough effect; inconclusive = small, poorly fitted or top-dose-only effect, or another doubt; inactive = no such curve, though single readings can be large; an effect the other way counts as inactive or inconclusive.

Experiments:
[1] = target: Voltage-gated inwardly rectifying potassium channel KCNH2 (Homo sapiens) (UniProt Q12809); assay: qHTS Assay for Small Molecule Inhibitors of the Human hERG Channel Activity (AID 588834);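 also: lower thallium flux fluorescence means stronger hERG block; nearly all actives have a fitted effect of over 50% in size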; also: potency is read from the fitted curve at half-maximal effect
Sequence of Voltage-gated inwardly rectifying potassium channel KCNH2 (Homo sapiens) (Q12809 whole entry, looked up): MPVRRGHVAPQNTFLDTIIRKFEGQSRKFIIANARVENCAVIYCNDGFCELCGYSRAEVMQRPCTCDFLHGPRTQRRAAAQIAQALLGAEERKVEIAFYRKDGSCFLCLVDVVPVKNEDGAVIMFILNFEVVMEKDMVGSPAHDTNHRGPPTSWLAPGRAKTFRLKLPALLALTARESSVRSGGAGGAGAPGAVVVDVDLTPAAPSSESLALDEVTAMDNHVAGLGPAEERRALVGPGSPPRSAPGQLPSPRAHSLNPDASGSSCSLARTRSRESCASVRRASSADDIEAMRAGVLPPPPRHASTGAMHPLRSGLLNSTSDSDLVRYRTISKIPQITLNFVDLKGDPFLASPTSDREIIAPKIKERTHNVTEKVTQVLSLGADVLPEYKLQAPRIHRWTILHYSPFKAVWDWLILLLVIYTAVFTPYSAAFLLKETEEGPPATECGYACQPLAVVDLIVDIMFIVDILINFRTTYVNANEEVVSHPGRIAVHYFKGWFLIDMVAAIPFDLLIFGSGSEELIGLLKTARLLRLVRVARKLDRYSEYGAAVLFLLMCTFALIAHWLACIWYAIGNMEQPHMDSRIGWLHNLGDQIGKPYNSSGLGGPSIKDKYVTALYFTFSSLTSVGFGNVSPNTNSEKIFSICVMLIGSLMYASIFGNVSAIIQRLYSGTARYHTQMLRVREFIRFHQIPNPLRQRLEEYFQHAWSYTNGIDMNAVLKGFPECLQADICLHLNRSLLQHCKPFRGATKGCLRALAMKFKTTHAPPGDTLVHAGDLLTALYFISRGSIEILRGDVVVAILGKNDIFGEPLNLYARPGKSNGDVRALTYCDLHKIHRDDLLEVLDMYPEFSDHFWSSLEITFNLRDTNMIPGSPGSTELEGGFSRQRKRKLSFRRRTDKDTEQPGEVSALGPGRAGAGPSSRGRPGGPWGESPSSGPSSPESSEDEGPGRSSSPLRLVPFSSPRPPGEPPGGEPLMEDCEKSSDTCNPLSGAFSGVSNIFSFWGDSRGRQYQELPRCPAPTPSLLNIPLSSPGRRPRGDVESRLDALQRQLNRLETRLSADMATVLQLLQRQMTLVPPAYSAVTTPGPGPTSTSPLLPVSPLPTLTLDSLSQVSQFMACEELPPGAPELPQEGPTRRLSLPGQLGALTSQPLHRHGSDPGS
Procedure, shortened: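 U2OS cells transduced with hERG via BacMam (MOI ~100), plated 2000/well, loaded with FluxOR thallium dye, compound ~10 min, then stimulation buffer; fluorescence decrease read kinetically; AC50 from Hill fits.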

[2] = target: Luciferin 4-monooxygenase (Photinus pyralis) (UniProt P08659); assay: Biochemical firefly luciferase enzyme assay for NPC (AID 624030); also: nearly all actives have a fitted effect of over 70% in size; also: potency is read from the fitted curve at half-maximal effect
Sequence of Luciferin 4-monooxygenase (Photinus pyralis) (P08659 whole entry, looked up): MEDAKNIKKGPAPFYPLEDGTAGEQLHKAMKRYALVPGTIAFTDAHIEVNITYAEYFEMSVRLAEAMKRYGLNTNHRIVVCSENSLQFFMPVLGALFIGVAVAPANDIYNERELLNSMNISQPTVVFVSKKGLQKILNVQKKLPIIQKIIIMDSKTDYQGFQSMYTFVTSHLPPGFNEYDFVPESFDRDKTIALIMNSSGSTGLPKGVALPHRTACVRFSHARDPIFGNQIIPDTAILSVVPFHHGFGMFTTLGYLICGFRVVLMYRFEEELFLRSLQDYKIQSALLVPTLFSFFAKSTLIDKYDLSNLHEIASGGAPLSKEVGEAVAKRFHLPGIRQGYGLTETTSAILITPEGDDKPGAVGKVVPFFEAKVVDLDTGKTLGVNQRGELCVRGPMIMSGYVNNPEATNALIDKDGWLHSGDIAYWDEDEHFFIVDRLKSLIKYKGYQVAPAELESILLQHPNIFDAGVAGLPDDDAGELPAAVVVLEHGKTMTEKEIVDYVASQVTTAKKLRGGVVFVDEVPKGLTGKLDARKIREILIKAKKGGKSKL
Procedure, shortened: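 Counter-screen for direct inhibition of the luciferase enzyme by approved-drug library compounds, run at 10 nM enzyme in 50 mM Tris acetate (final). Luminescence was read within 5 min of enzyme-buffer addition and normalized to PTC124 versus DMSO (0%).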

[3] = S16 Schwann cell viability assay (CellTiter-Glo assay) (AID 624031);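 also: cellular ATP luminescence as a viability measure; series mostly up to about 58 µM; nearly all actives have a fitted effect of over 70% in size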
Procedure, shortened: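 Native S16 rat Schwann cells in DMEM/10% FBS without phenol red were incubated overnight, then exposed to compounds for 24 h at 37 °C/5% CO2. Viability was read as ATP luminescence (CellTiter-Glo), normalized to no-cell wells and DMSO (0%).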

[4] = S16 Schwann cell PMP22 intronic element firefly luciferase assay (AID 624032); also: nearly all actives have a fitted effect of over 30% in size; also: potency is read from the fitted curve at half-maximal effect
Procedure, shortened: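 Rat S16 Schwann cells stably carrying a PMP22 intronic element-driven Fluc reporter were seeded overnight, then exposed to compounds for 24 h at 37 °C. Luminescence was normalized to PTC124 (positive control) and DMSO (0% activity).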

[5] = S16 Schwann cell PMP22 intronic element beta-lactamase assay (AID 624044; calls by dose curve; also: nearly all actives have a fitted effect of over 15% in size; also: potency is read from the fitted curve at half-maximal effect)
Procedure, shortened: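 Rat S16 Schwann cells with beta-Lac driven by a PMP22 intronic element, compound-treated 24 h at 37 °C. LiveBLAzer FRET B/G read: 460 nm normalized to potassium clavulanate vs DMSO; 535 nm FRET as viability; concentration-effect curves classified.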

[6] = target: Glucagon-like peptide 1 receptor (Homo sapiens) (UniProt P43220); assay: qHTS of GLP-1 Receptor Agonists: LOPAC Validation (AID 624148);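 also: higher luminescence signal means agonism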
Sequence of Glucagon-like peptide 1 receptor (Homo sapiens) (P43220 whole entry, looked up): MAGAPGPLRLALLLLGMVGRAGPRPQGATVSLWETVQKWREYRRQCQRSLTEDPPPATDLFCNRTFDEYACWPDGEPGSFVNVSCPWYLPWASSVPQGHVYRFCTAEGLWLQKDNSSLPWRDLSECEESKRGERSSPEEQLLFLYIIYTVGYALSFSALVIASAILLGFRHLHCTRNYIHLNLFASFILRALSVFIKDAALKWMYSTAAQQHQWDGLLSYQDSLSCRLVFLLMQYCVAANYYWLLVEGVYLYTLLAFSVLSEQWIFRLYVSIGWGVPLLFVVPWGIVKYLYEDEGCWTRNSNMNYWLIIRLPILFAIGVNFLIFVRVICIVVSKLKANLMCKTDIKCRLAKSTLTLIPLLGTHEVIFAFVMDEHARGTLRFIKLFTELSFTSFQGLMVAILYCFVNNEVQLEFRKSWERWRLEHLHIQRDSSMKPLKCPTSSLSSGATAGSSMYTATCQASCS
Procedure, shortened: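 HEK293 cells stably co-expressing a cAMP-responsive luciferase reporter and a hypersensitive GLP-1R were plated 12 h at 37 °C and exposed to compounds for 4-6 hr at 37 °C, 5% CO2. Luminescence was read 12 min after adding detection reagent.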

[7] = qHTS of Nrf2 Activators: LOPAC Validation (AID 624149)
Procedure, shortened: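 ARE reporter activation measured in AREc32 firefly luciferase cells after 24 hr compound exposure; Steady-Glo luminescence.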

[8] = HTS Assay for Allosteric Antagonists of the Human D2 Dopamine Receptor: Hit Validation in HTRF (AID 624455);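 also: stable D1 dopamine receptor cell line scored for blocking the D1 response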
Procedure, shortened: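 Signal from an HTRF read-out in D1-expressing stable cells gave hit activity as inhibition of the D1 response.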

[9] = target: Glutaminase kidney isoform, mitochondrial (Homo sapiens) (UniProt O94925); assay: qHTS for Inhibitors of Glutaminase (GLS): LOPAC Validation (AID 624146);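 also: glutamate product detected by oxidase and peroxidase coupled Amplex red fluorescence gain; series mostly up to about 46 µM; nearly all actives have a fitted effect of over 60% in size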
Sequence of Glutaminase kidney isoform, mitochondrial (Homo sapiens) (O94925 whole entry, looked up, canonical isoform): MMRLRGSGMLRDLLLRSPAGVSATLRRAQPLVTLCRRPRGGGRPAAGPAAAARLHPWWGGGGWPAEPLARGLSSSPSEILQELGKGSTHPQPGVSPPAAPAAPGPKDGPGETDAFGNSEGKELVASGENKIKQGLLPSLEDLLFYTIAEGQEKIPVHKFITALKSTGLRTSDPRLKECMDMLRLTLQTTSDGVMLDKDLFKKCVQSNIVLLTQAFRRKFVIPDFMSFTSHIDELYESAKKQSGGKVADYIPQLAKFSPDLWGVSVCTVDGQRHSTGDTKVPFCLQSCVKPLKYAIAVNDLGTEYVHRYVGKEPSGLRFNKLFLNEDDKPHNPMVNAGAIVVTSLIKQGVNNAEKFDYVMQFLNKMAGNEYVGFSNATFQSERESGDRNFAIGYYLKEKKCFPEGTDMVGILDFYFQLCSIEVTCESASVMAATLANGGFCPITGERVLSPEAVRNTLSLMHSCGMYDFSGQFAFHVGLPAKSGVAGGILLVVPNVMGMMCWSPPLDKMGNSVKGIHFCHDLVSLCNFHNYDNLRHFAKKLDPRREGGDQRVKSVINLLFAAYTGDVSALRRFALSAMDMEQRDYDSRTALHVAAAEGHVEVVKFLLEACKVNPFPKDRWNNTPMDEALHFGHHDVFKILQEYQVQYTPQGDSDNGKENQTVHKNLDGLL
Procedure, shortened: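 Assay buffer: 45 mM KH2PO4 pH 8.2, 0.02% Tween-20. hKGA acts on L-glutamine (1 mM solution added); product glutamate is reported by an oxidase/peroxidase Amplex Red coupling, with fluorescence taken at baseline and 30 min.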

[10] = qHTS of Trypanosoma Brucei Inhibitors: LOPAC Validation (AID 624147)
Procedure, shortened: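 TbPYK + substrate in 50 mM TEA pH 7.2, 100 mM KCl, 10 mM MgCl2, 0.05% BSA, 0.01% Tween-20; cpd pinned; ADP 130 uM final; 45 min RT; Kinase-Glo Plus 10 min; luminescence endpoint.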

Measured: Potency

CN1[C@@H](CC(=O)c2ccccc2)CCC[C@H]1C[C@H](O)c1ccccc1
active: [1] 1.41 µM
not listed: [9] | [10]
inactive: all other assays above

CC(C(=O)O)c1ccc2c(c1)[nH]c1ccc(Cl)cc12 (configuration not stated)
inactive: [1] | [3] | [4]

CCCCCCCCCCCC(=O)[O][Sn]([CH2]CCC)([CH2]CCC)[O]C(=O)CCCCCCCCCCC
active: [4] 9.07 µM
inactive: [1] | [3] | [5]

COc1ccc(/C=C/C(=O)Nc2ccccc2C(=O)O)cc1OC
active: [2] 0.181 µM
not listed: [8]
inactive: all other assays above

Fc1ccc(C(OCCCc2cnc[nH]2)c2ccc(F)cc2)cc1
active: [1] 1.41 µM
inactive: [9] | [10] | [6] | [7] | [8]

O=C(O)c1cc(=O)c2c(Cl)cc(Cl)cc2[nH]1
inactive: [1] | [9] | [10] | [6] | [7] | [8]

CCCn1c(=O)c2[nH]c(-c3ccc(OCC(=O)NCCN)cc3)nc2n(CCC)c1=O
inactive: [1] | [9] | [10] | [6] | [7] | [8]

Nc1c(CC(=O)O)cccc1C(=O)c1ccc(Br)cc1
inactive: [1] | [3] | [4]

O=c1[nH]c2ccccc2n1CCCN1CCN(C(c2ccccc2)c2ccccc2)CC1
active: [1] 3.55 µM | [4] 8.09 µM
inactive: [2]

c1ccc2sc(SN3CCOCC3)nc2c1
inactive: [1] | [3] | [4]

C[N+](C)(CCCCCC[N+](C)(C)CCCN1C(=O)c2cccc3cccc(c23)C1=O)CCCN1C(=O)c2cccc3cccc(c23)C1=O
inactive: [1] | [9] | [10] | [6] | [7] | [8]

Cc1nc2ccccc2n1Cc1ccc(Cl)cc1
inactive: [1] | [4]

Cc1ccccc1CNc1ncnc2c1ncn2C1OC(CO)C(O)C1O (configuration not stated)
inactive: all assays above

Cc1c(Nc2ncccc2C(=O)O)cccc1C(F)(F)F
inactive: [1] | [3] | [4]

N=c1ccn2c(n1)O[C@H]1[C@H](O)[C@@H](CO)O[C@H]12
active: [4] 14.4 µM | [5] 14.1 µM
inactive: all other assays above

NO
inactive: [1] | [9] | [10] | [6] | [7] | [8]

N.N.O=C(O)C1(C(=O)O)CCC1.[Pt]
inactive: [1] | [2] | [9] | [6] | [7]

CCCC(=O)OC[C@@H](OC(=O)CCC)[C@@H](OC(=O)CCC)[C@H](Cn1c2nc(=O)[nH]c(=O)c-2nc2cc(C)c(C)cc21)OC(=O)CCC
active: [1] 10 µM | [4] 14.4 µM
inactive: [2]

COc1ccc(-c2cc(=S)ss2)cc1
inactive: [1] | [3] | [4]

C=CC(N)CCC(=O)O (configuration not stated)
not listed: [7]
inactive: all other assays above
